# NR2F2 inh – NR2F2 (human) inhibition, primary screen; P24468; HEK293T NGFI-A luciferase reporter, luminescence; inhibition, % at 8.6 µM; hit rate 0.7% among 370,000;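 active = inhibition above a per-plate cutoff, mean inhibition of test wells between control levels plus 3 SD, cut at about 38% in these data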;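 also: cells cotransfected with COUP-TFII expression vector driving the NGFI-A reporter; 0% = median of COUP-TF2 test wells and 100% = reporter-only cells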
# Target sequence (P24468 whole entry, looked up): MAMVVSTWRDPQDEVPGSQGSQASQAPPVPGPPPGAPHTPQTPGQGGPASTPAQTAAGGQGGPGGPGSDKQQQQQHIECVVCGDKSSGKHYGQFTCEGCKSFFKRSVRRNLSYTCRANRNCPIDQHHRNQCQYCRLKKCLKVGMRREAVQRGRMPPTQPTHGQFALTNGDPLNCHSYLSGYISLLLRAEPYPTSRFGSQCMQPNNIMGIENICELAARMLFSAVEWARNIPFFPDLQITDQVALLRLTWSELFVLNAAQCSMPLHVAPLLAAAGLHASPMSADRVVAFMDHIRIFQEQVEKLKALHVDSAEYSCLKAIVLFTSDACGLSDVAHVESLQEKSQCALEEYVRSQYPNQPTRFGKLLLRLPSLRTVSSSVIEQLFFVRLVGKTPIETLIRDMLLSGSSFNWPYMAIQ
# H9c2 protect – myocardial damage modulation in H9c2 cells; H9c2 cardiomyocytes, H2O2 injury protection, ATPLite, 2 h; protection from H2O2 cell death, % at 20 µM; hit rate 0.63% among 360,000; AID 588492;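 active = compounds giving at least 50% protection of heart cells from peroxide-induced death in the single-dose screen, raw or plate-pattern-corrected value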;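 also: 0% = DMSO wells with peroxide and 100% = DMSO wells without peroxide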
# Gli-Sufu antag – Gli-Sufu pathway antagonism; Sufu-KO-LIGHT fibroblasts, Gli luciferase reporter luminescence; inhibition, % at 5 µM; hit rate 0.74% among 340,000; AID 588413;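 active = inhibition above about 55%, limit read from the data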;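 also: 0% = DMSO-treated cells and 100% = wells with medium but no cells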
# 697 NFkB inh – lowers PMA/ionomycin-induced NF-kB signal in 697 B cells; hit rate 0.33% among 330,000; AID 435022; inhibition, % at 4 µM; 697 B-cell NF-kB luciferase reporter, 16 h; in the data active = inhibition above about 35%
# Jurkat NFkB inh – lowers PMA/ionomycin-induced NF-kB signal in Jurkat cells | AID 435003 | hit rate 0.53% among 330,000 | inhibition, % at 4 µM | PMA/ionomycin-induced NF-kB luciferase reporter, luminescence; in the data active = inhibition above about 50%
# H9c2 TAG inh – triacylglycerol accumulation inhibition. hit rate 0.66% among 230,000. inhibition, % at 12.5 µM. H9c2 cells, Nile Red lipid (TAG) fluorescence; cells loaded with 200 µM oleic acid. AID 651582;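 active = pattern-corrected inhibition of lipid staining of at least 50% with the nuclear-stain viability signal not falling by more than 50%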;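 also: 0% = DMSO wells and 100% = triacsin C control wells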
# * = called active by the depositor; . = no result shown; ! = not confirmed by another sample. The list is not random: actives were taken first. Their share in the collection is about 2.6%.
SMILES,NR2F2 inh,H9c2 protect,Gli-Sufu antag,697 NFkB inh,Jurkat NFkB inh,H9c2 TAG inh
CC1(NC(=O)CCc2nc3ccccc3c(=O)[nH]2)CCS(=O)(=O)C1 (stereo not drawn),-9,51*,2,-31,-5,-15
COC(=O)c1ccc(/C=N/NC(=O)c2ccccc2Cl)cc1,-1,5,-8,-5,-10,.
O=C(Nc1ccccc1)c1nc[nH]c1C(=O)NCCCCNC(=O)c1[nH]cnc1C(=O)Nc1ccccc1,-3,81*,8,10,1,21
CC(=O)c1cccc(NC(=O)C(C)OC(=O)CCc2nc3ccccc3c(=O)[nH]2)c1 (stereo not drawn),3,52*,.,2,-8,-25
COC(=O)c1ccc(COc2cc(O)c3c(c2)OC(C)(C)CC3=O)cc1,11,-5,0,-26,-1,-8
CCC(NC(=O)C1CCCN(c2ncccn2)C1)c1ccccc1 (stereo not drawn),-3,.,.,.,.,.
c1ccc(Cc2cnc(N3CCN(Cc4cccc(-c5ccsc5)n4)CC3)nc2)cc1,21,.,.,.,.,.
Cc1c[nH]c2cccc(-c3ccc4c(c3)OCO4)c12,-24,.,.,.,.,.
O=C(Nc1ccccc1)c1nc[nH]c1C(=O)NCCNC(=O)c1[nH]cnc1C(=O)Nc1ccccc1,12,52*,1,24,13,34
CC1CCN(Cc2c(C(=O)N/N=C/c3cc(Br)ccc3O)nnn2-c2nonc2N)CC1,-10,64*,86*,-29,37,.
CN(C)CCCN1c2ccccc2Sc2ccc(Cl)cc21,-12,27,13,11,-11,50*!
COc1ccc2ccccc2c1-c1c(C(=O)c2ccc(Br)cc2)[nH]c(N)c1C(=O)NC1CCCCC1,-2,.,.,.,.,.
CCCCCCn1cnc2c(c1=O)c1nc3ccccc3nc1n2/N=C/c1ccco1,7,55*,6,.,.,.
O=C(Nc1nc2c(Br)cccc2s1)c1ccc2c(c1)OCCO2,-26,.,.,.,.,.
Cc1ccc(OCC(=O)NCc2n[nH]c(=O)c3ccccc23)cc1,-16,71*,12,12,-11,13
COCCNC(=O)c1oc2ccc3c(c2c1C)C(O)CC(C)(C)O3 (stereo not drawn),-5,-2,7,-2,5,.
CCN(Cc1ccccc1)c1ccccc1,-2,-4,3,.,.,.
COc1ccc2[nH]c(=O)c(CN(c3ccccc3OC)S(=O)(=O)c3ccccc3)cc2c1,-7,68*,.,-2,25,9
Cc1onc(-c2ccccc2)c1C(=O)N/N=C(\N)COc1ccc(Cl)cc1,-14,13,2,-4,0,-23
CC(=O)N1CCN(C(=O)CCc2nc3ccccc3c(=O)[nH]2)CC1,1,61*,8,6,12,.
Cc1ccc(NC(=O)CCCN2C(=O)/C(=C/C=C/c3ccccc3)SC2=S)cc1,3,-11,-3,-20,1,.
COc1ccc(NC(=O)Nc2nc3ccccc3s2)cc1,-37,-8,-86,-123,-96,9
O=S(=O)(Nc1ccc(O)c2ncccc12)c1ccccc1F,1,60*,.,.,.,8
O=C(NCc1cccnc1)NC1(C(F)(F)F)Oc2ccc(Cl)cc2O1 (stereo not drawn),.,58*,10,-85,29,5
CCCN(CCC)CCN1CCN(C(=O)[C@H](CCc2ccccc2)NC(=O)[C@H]2O[C@@H](n3cnc4c(N)ncnc43)[C@H](O)[C@@H]2O)CC1,5,.,.,.,.,.
SMILES,NR2F2 inh,H9c2 protect,Gli-Sufu antag,697 NFkB inh,Jurkat NFkB inh,H9c2 TAG inh
COc1ccccc1-c1cccc2c3c([nH]c12)[C@@H]1C[C@H]2[C@@H](CN1CC3)[C@H](C)ON2C,-4,.,.,.,.,.
CCN1CCCCC(NC(=O)c2cccc(C(F)(F)F)c2)C1=O (stereo not drawn),-12,.,.,.,.,.
N=c1n(Cc2ccccc2)c2ccccc2n1Cc1ccccc1,7,-9,46,-47,-13,.
COc1ccccc1NC(=O)c1cc(-c2ccc(OC)c(OC)c2)nc2ccccc12,-1,57*,-2,3,18,.
CC1CCN(Cc2c(C(=O)N/N=C/c3cc(Cl)ccc3O)nnn2-c2nonc2N)CC1,-4,48,80*,-36,23,.
O=C(NCC1CCCO1)C(c1ccc(F)cc1)N(C(=O)Cn1nnc(-c2ccc(F)cc2)n1)c1cccc(O)c1 (stereo not drawn),11,56*,2,16,-9,23
COC(=O)[C@]1(C)CCC[C@@]2(C)C3CC[C@@]4(C)C[C@]3(CCC21)CC(=O)N4 (stereo partly drawn),4,4,30,-8,2,-13
COC(=O)c1cc2c(c3c4cc(F)ccc4n(S(=O)(=O)c4ccccc4)c13)C(=O)N(C)C2,-1,.,.,.,.,.
COc1ccc(-c2nnc(NC(=O)c3ccc(S(=O)(=O)N4CCCc5ccccc54)cc3)o2)cc1,.,63*,11,-58,17,-10
CC(=O)c1ccccc1OCC(O)CN1CCN(CCN2C(=O)c3cccc4cccc(c34)C2=O)CC1 (stereo not drawn),14,58*,7,3,9,-34
CN(C)c1ccc(-c2nn3c(-c4ccco4)nnc3s2)cc1,-23,.,.,.,.,.
O=[N+]([O-])c1ccc(O)c(/C=N/Nc2ccccn2)c1,-25,26,72*,.,.,.
Cc1ccc(S(=O)(=O)Nc2cccc3cccnc23)c([N+](=O)[O-])c1,-6,40,61*,-62,47,-8
O=C(NC1CCC1)c1ccc(C#CC2CC2)c[n+]1[O-],-30,.,.,.,.,.
Cc1cc(C)c(NS(=O)(=O)c2cccc3cccnc23)c(C)c1,7,-1,6,12,2,3
COC(=O)c1ccccc1NCc1cc(=O)oc2cc(O)c(O)cc12,-3,67*,20,-50,6,.
CCOC(=O)COc1cc(OCC(=O)OCC)c2c3c(c(=O)oc2c1)CCCC3,-11,64*,13,2,-3,.
O=C(OC12CCCN(C1)/C(=C/c1ccc(Cl)cc1)C2)c1cccc(F)c1 (stereo not drawn),-9,.,.,.,.,.
COc1cccc(/C=N/Nc2nc3ccccc3[nH]2)c1O,-50,13,24,-180,-73,59*
COc1ccc(OC)c2[nH]c(C(=O)N/N=C/c3ccccc3O)cc12,-1,39,59*,-16,36,.
COc1cc2cc(-c3ccc(O)cc3O)nc(C)c2cc1OC,-118,71*,35,34,-11,.
COCCNc1nc(Oc2ccc(NC(C)=O)cc2)c2sc(-c3ccccc3)cc2n1,-10,2,.,.,.,26
O=C(NC1CCC1)c1ccc(C#Cc2cccc(F)c2)nc1,-38,.,.,.,.,.

# Assay outcomes from PubChem BioAssay.
